# Biological target: AgAbp1
# Experiment: SPOT peptide array binding signal intensity (averaged, normalized) (arbitrary units (background-subtracted, floor 0; scale differs between SH3 domains)); higher = stronger binding of the SH3 domain to the peptide
# Summary of the method: (§1)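 Peptides were synthetic 15-mers on cellulose membranes, with every cysteine replaced by serine. They were incubated overnight at 4°C with GST-SH3 domains from four yeast species at 10 μg/ml in TBS-based blocking buffer. Binding signal, the replicate-averaged normalized and background-subtracted spot intensity, is in arbitrary units that differ between domains.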
row,Binder,SPOT peptide array binding signal intensity
1,MAMRPIPPLPTESEY,9

# Biological target: AgBbc1
# Experiment: as above
# Summary of the method: as §1
row,Binder,SPOT peptide array binding signal intensity
1,MAMRPIPPLPTESEY,8

# Biological target: AgBem1-D1
# Experiment: as above
# Summary of the method: as §1
row,Binder,SPOT peptide array binding signal intensity
1,MAMRPIPPLPTESEY,155

# Biological target: AgBzz1-D1
# Experiment: as above
# Summary of the method: as §1
row,Binder,SPOT peptide array binding signal intensity
1,MAMRPIPPLPTESEY,7

# Biological target: AgBzz1-D2
# Experiment: as above
# Summary of the method: as §1
row,Binder,SPOT peptide array binding signal intensity
1,MAMRPIPPLPTESEY,≤ 0

# Biological target: AgCyk3
# Experiment: as above
# Summary of the method: as §1
row,Binder,SPOT peptide array binding signal intensity
1,MAMRPIPPLPTESEY,13

# Biological target: AgFus1
# Experiment: as above
# Summary of the method: as §1
row,Binder,SPOT peptide array binding signal intensity
1,MAMRPIPPLPTESEY,55.5

# Biological target: AgHof1
# Experiment: as above
# Summary of the method: as §1
row,Binder,SPOT peptide array binding signal intensity
1,MAMRPIPPLPTESEY,87.8

# Biological target: AgHse1
# Experiment: as above
# Summary of the method: as §1
row,Binder,SPOT peptide array binding signal intensity
1,MAMRPIPPLPTESEY,38

# Biological target: AgLsb1
# Experiment: as above
# Summary of the method: as §1
row,Binder,SPOT peptide array binding signal intensity
1,MAMRPIPPLPTESEY,230

# Biological target: AgLsb4
# Experiment: as above
# Summary of the method: as §1
row,Binder,SPOT peptide array binding signal intensity
1,MAMRPIPPLPTESEY,1930

# Biological target: AgMyo5
# Experiment: as above
# Summary of the method: as §1
row,Binder,SPOT peptide array binding signal intensity
1,MAMRPIPPLPTESEY,≤ 0

# Biological target: AgNbp2
# Experiment: as above
# Summary of the method: as §1
row,Binder,SPOT peptide array binding signal intensity
1,MAMRPIPPLPTESEY,81

# Biological target: AgRvs167
# Experiment: as above
# Summary of the method: as §1
row,Binder,SPOT peptide array binding signal intensity
1,MAMRPIPPLPTESEY,308

# Biological target: AgSho1
# Experiment: as above
# Summary of the method: as §1
row,Binder,SPOT peptide array binding signal intensity
1,MAMRPIPPLPTESEY,353

# Biological target: AgSla1-D1-D2
# Experiment: as above
# Summary of the method: as §1
row,Binder,SPOT peptide array binding signal intensity
1,MAMRPIPPLPTESEY,2

# Biological target: AgSla1-D3
# Experiment: as above
# Summary of the method: as §1
row,Binder,SPOT peptide array binding signal intensity
1,MAMRPIPPLPTESEY,≤ 0

# Biological target: CaAbp1-D1
# Experiment: as above
# Summary of the method: as §1
row,Binder,SPOT peptide array binding signal intensity
1,MAMRPIPPLPTESEY,35

# Biological target: CaAbp1-D2
# Experiment: as above
# Summary of the method: as §1
row,Binder,SPOT peptide array binding signal intensity
1,MAMRPIPPLPTESEY,79

# Biological target: CaBbc1
# Experiment: as above
# Summary of the method: as §1
row,Binder,SPOT peptide array binding signal intensity
1,MAMRPIPPLPTESEY,32

# Biological target: CaBem1-D1
# Experiment: as above
# Summary of the method: as §1
row,Binder,SPOT peptide array binding signal intensity
1,MAMRPIPPLPTESEY,71

# Biological target: CaBzz1-D1
# Experiment: as above
# Summary of the method: as §1
row,Binder,SPOT peptide array binding signal intensity
1,MAMRPIPPLPTESEY,54

# Biological target: CaBzz1-D2
# Experiment: as above
# Summary of the method: as §1
row,Binder,SPOT peptide array binding signal intensity
1,MAMRPIPPLPTESEY,39

# Biological target: CaCyk3
# Experiment: as above
# Summary of the method: as §1
row,Binder,SPOT peptide array binding signal intensity
1,MAMRPIPPLPTESEY,12

# Biological target: CaFus1
# Experiment: as above
# Summary of the method: as §1
row,Binder,SPOT peptide array binding signal intensity
1,MAMRPIPPLPTESEY,226

# Biological target: CaHof1
# Experiment: as above
# Summary of the method: as §1
row,Binder,SPOT peptide array binding signal intensity
1,MAMRPIPPLPTESEY,10

# Biological target: CaHse1
# Experiment: as above
# Summary of the method: as §1
row,Binder,SPOT peptide array binding signal intensity
1,MAMRPIPPLPTESEY,186

# Biological target: CaLsb1
# Experiment: as above
# Summary of the method: as §1
row,Binder,SPOT peptide array binding signal intensity
1,MAMRPIPPLPTESEY,11

# Biological target: CaLsb4
# Experiment: as above
# Summary of the method: as §1
row,Binder,SPOT peptide array binding signal intensity
1,MAMRPIPPLPTESEY,1410

# Biological target: CaMyo5
# Experiment: as above
# Summary of the method: as §1
row,Binder,SPOT peptide array binding signal intensity
1,MAMRPIPPLPTESEY,35.2

# — the supplement of paper PMC4466140
